Laboratory results taken from PubChem BioAssay AID588342 (National Center for Advancing Translational Sciences (NCATS), 2011).
Hit rate of the full screen: of about 360,000 compounds, about 25,000 (6.9%) were called active. Entries that show only a call come without a potency. Inconclusive results (about 9%) are left out. The sample holds actives, similar compounds and a random draw of the others, so the mix is not that of the screen. The call rests on the fitted dose curve; in most records, active means well fitted inhibition curve with a large enough effect; inconclusive means small, poorly fitted or top-dose-only effect; inactive means flat fitted curve, though single readings scatter.

Biological target: Luciferin 4-monooxygenase (Photinus pyralis) (UniProt P08659)
Sequence (P08659 whole entry, looked up): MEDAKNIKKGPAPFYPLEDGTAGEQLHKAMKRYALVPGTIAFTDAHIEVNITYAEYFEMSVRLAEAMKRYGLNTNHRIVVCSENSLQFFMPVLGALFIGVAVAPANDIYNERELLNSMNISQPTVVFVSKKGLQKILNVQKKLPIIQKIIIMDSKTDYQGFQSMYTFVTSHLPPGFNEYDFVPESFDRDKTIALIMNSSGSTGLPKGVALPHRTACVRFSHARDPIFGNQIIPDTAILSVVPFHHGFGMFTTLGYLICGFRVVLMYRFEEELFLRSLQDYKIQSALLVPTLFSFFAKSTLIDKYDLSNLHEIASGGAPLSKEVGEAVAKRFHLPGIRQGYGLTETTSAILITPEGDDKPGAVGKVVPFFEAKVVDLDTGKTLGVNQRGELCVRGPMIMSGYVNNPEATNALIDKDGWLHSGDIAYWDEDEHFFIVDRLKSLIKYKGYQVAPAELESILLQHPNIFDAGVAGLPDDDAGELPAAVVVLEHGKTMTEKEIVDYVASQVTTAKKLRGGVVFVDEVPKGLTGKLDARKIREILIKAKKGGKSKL
Test: qHTS profiling assay for firefly luciferase inhibitor/activator using purifed enzyme and Km concentrations of substrates (counterscreen for miR-21 project); further: nearly all actives have a fitted effect of over 55% in size
Conditions: purified FLuc, luminescence inhibition; series mostly up to 57.5 µM
From the text: MLPCN Grant: 1 R21 NS059478-01 (miR-21 grant) Assay Provider: NCGC NCGC Assay Overview: Firefly (Photinus pyralis) luciferase is one of the most commonly used transcriptional reporters for a number of reasons. It is considered one of the more dynamically responsive reporters -that is, responsive to changes in reporter transcription - as it requires no post-translational modifications and is enzymatically active directly after protein synthesis (Wood, 1998). Additionally, the half-life of the luciferase protein is short relative to other reporter-gene products (Wood, 1995). Whereas reporters with long half-lives potentially allow for increased signal due to accumulation of reporter-gene product, once accumulated in the cell, dynamic changes in reporter-gene expression may be difficult to detect(Fan and Wood, 2007; Almond et al., 2004). It has been shown that wild-type P. pyralis luciferase has a half-life of approximately […] hours in mammalian cells (Thompson et al., 1991). Firefly luciferase reporter-gene assays are also generally considered one of the most sensitive assay types (Wood, 1995; Wood, 1998). Although light produced in a bioluminescence reaction is of lower intensity than that produced during fluorescence emission, this is offset by little to no background light inherent to luminescent assays. Thus the luciferase reporter can be expressed at much lower levels than fluorescent proteins while still providing robust signal. # However, it was initially observed, in 1991, by Thompson et al., that compounds that resemble the substrates of firefly luciferase (FLuc) can act as competitive inhibitors of the enzyme, and that these compounds, upon interaction with luciferase in the cell, can actually stabilize the protein and increase its half-life. Accumulated intracellular FLuc protein can be measured as an increase in luminescence signal, upon addition of detection reagents (which contain high concentrations of FLuc substrates) commonly used in high-throughput screening. In cell-based reporter gene assays that use FLuc as the reporter gene to quantitate the potential influence of a given compound against the target biology, this apparent increase in luminescence can mistakenly be interpreted as identification of a compound that is active against the target of interest. This is the case for the miR-21 FLuc reporter gene assay used to identify inhibitors of the miR-21 pathway (PubChem AID 2289) - compounds of interest will inhibit miR-21 biogenesis/expression or activity, and are identified by causing an increase in luminescence, due to increased FLuc translation. However, FLuc inhibitory compounds that stabilize the FLuc protein will give an identical read-out, making it difficult to distinguish compounds that are active against the target from those active against FLuc. Previous profiling work to determine the prevalence of compounds that affect FLuc enzymatic activity (PubChem AID 411) identified that ~3% of the MLSMR library (then at ~72K) inhibited FLuc. […] Since the MLSMR had grown to ~350K compounds, and since it was expected that a significant percentage of compounds found active in the miR-21 FLuc assay would be FLuc inhibitors, the library was screened for activity against FLuc using a biochemical assay of purified FLuc and KM concentrations of FLuc substrates (D-luciferin and ATP).
NCGC Assay Protocol Summary: Reagents: 50mM Tris acetate, pH 7.5; 10mM Mg acetate; 10uM D-luciferin (Sigma #L9504); 10uM ATP; 0.01% Tween-20; 0.05% BSA; 10nM P. pyralis luciferase (Sigma #L9506) Control compounds used were two known firefly luciferase inhibitors (compounds (2) and (5) in Auld et al., 2010), and DMSO. […]

SMILES | Potency
O=C(NCc1cccnc1)C(=O)NCC(c1cccnc1)N1CCN(c2ccccc2)CC1 (centres undefined) | inactive
O=C(NCc1ccncc1)C1CCN(C(=O)c2cccc(Cl)c2)CC1 | inactive
O=C(NCCC1=CCCCC1)C1CCN(Cc2cnn(-c3ccccc3)c2-n2cccc2)CC1 | inactive
O=C(O)c1ccccc1N=N/C(=N/Nc1cc(S(=O)(=O)O)ccc1O)c1ccccc1 | 16.9 µM (active)
Cc1ccccc1OCc1nc2c3cnn(-c4ccccc4F)c3ncn2n1 | inactive
O=C(CCn1c(=O)c2sccc2n(Cc2ccc(F)cc2)c1=O)NCc1ccc2c(c1)OCO2 | inactive
Nc1c(C(=O)O)cnn1-c1ccccc1 | inactive
CCOc1ccc(-c2cc3nc(C4CCN(C(=O)OC(C)(C)C)CC4)c(C(=O)Nc4ccc(C(=O)OC)cc4)cn3n2)cc1 | inactive
C=CC[n+]1c(-c2ccc(C)cc2)csc1NNC(=O)Nc1ccccc1 | 19 µM (active)
Cc1ccc(C)c(NC(=O)CSC2=Nc3ccccc3N=C(c3ccc(F)cc3)C2)c1 | inactive
CC(=O)N/C(=C/c1ccc(OC(F)F)cc1)C(=O)O | inactive
O=C(NCc1ccccc1Cl)C1=Cc2cc(Br)ccc2OC1 | inactive
O=C(NNc1ncnc2c1cnn2-c1ccccc1)c1ccco1 | inactive
O=C(O)c1cccc(S(=O)(=O)N2CC=C(c3ccccc3)CC2)c1 | inactive
Cc1ccc(C(=O)NNC(=O)c2ccncc2)cc1S(=O)(=O)N1CCCCC1 | inactive
Cc1ccc(C2c3[nH]c4ccccc4c3CCN2C(=O)c2cccc(C)c2)cc1 (centres undefined) | inactive
COC(=O)c1ccc(/C=N/NC(=O)C(=O)N2CCCCCC2)cc1 | inactive
CCOc1ccc(CNCc2c(C(=O)O)c(C)n(Cc3cccc(OC)c3)c2C)cc1OC | inactive
Cc1ccc(S(=O)(=O)NC(=O)COc2ccccc2C)cc1 | inactive
COc1ccc(C(=O)Nc2ccc(C(=O)NCC3CCCO3)cc2)c(OC)c1OC (centres undefined) | inactive
Cc1noc(C)c1COc1ccc2ccc(=O)oc2c1 | inactive
Cc1cc(=O)n2[nH]c(-c3cccc(Cl)c3)cc2n1 | 15.1 µM (active)

SMILES | Potency
COCn1c(COc2ccccc2)nc2ccccc21 | 16.9 µM (active)
Cc1nc(-c2ccccc2)sc1-c1nc(-c2ccccc2)ncc1S(=O)(=O)c1ccccc1 | inactive
CCC(=O)N1CCc2cc(S(=O)(=O)NCCC(=O)Nc3cccc(C)c3C)ccc21 | inactive
Cc1sc2ncnc(N3CCC(C(=O)NNC(=O)c4ccc(F)cc4)CC3)c2c1C | inactive
Cc1ccc(C(=O)Nc2ccccc2F)cc1S(=O)(=O)N1CCOCC1 | inactive
Cc1ccc(CN2CCC(CNC(=O)c3cnn(-c4ccccc4Cl)c3C3CCN(C(=O)OC(C)(C)C)CC3)CC2)cc1 | inactive
Cc1ccc(N(CC(=O)NCc2ccc(Cl)cc2)S(=O)(=O)N(C)C)cc1 | inactive
CN(Cc1ccccc1)S(=O)(=O)c1ccc(F)c(C(=O)Nc2cccc(Cl)c2Cl)c1 | inactive
CC(=O)NN1C(=O)c2ccccc2NC1c1ccccc1 (centres undefined) | inactive
Cc1ccc(NC(=S)NCCc2ccc(Cl)cc2)c(C)c1 | inactive
CCc1ccc(CN(Cc2ccco2)C(=O)c2ccccc2Cl)cc1 | inactive
CCN(C(=O)CSc1nnc(-c2ccc(OC(F)F)cc2)n1N)C1CCS(=O)(=O)C1 (centres undefined) | inactive
COc1cccc(NC(=O)NCCN2CCCCC2)c1 | inactive
COc1cccc(N2CCN(CC(=O)Nc3ccnn3C3CCCC3)CC2)c1 | inactive
Cc1cc(C)c(S(=O)(=O)N2CCC(C(=O)OCc3c(C)noc3C)CC2)c(C)c1 | inactive
O=C(NCc1cccs1)c1cc(-c2ccccn2)nc2ccc(Br)cc12 | inactive
CN(CC(=O)Nc1ccc(F)c(F)c1F)C(=O)Cn1cnc2c1c(=O)n(C)c(=O)n2C | inactive
Cc1ccccc1OCC(=O)Nc1ccc(N2CCN(C(=O)C(C)C)CC2)c(Cl)c1 | inactive
O=C(N/N=C/c1ccc(O)c(O)c1)C1c2ccccc2Oc2ccccc21 | inactive
COc1ccc(-n2cnc3cc(C(=O)NC4CCCC4)ccc32)cc1 | inactive
CCCCC(=O)OC1=CN(Cc2ccccc2)S(=O)(=O)c2ccccc21 | inactive
Cc1c(C(=O)NCc2ccccc2)cnn1-c1ccccc1 | inactive

SMILES | Potency
c1ccc(-c2cc(-c3ccccc3)[nH]n2)cc1 | 7.57 µM (active)
CCOc1ccc(N(CC)C(=O)c2cc3c(=O)oc4ccccc4c3s2)cc1 | inactive
O=C(COc1cccc(-n2cnnn2)c1)NCCC1=CCCCC1 | inactive
COC(=O)C1=C(c2ccccc2)c2ccccc2S(=O)(=O)N1CC(=O)Nc1ccccc1C(F)(F)F | inactive
Cc1ccc(F)cc1NC(=O)CCSc1nc(-c2ccco2)cc(C(F)(F)F)n1 | inactive
N#Cc1cccc(OC(=O)c2ccc3c(=O)n4c(nc3c2)CCC4)c1 | inactive
COc1cc(OC)c(C(=O)OCC(=O)N2CC(=O)Nc3ccccc32)cc1OC | inactive
Nc1ccccc1Sc1cc(Cl)nnc1Cl | inactive
Cc1cc(C(=O)N/N=C/c2ccc(N3CCOCC3)cc2)c(C)o1 | 13.5 µM (active)
Cc1sc2ncnc(N3CCC(C(=O)Nc4nc5ccc(Cl)cc5s4)CC3)c2c1C | 15.1 µM (active)
Cc1occc1-c1nnc(SCC(=O)NC2CCCCC2)o1 | inactive
Cc1ccc(NC(=O)c2cn3c4c(ccc(Cl)c4c2=O)OC(C)C3)cc1C (centres undefined) | inactive
CCOc1ccccc1N(C)C(=O)c1cc2c(s1)-c1ccccc1OC2 | inactive
CC1CC(C)CN(C/C=C/c2ccccc2[N+](=O)[O-])C1 (centres undefined) | inactive
COc1cccc(/C(C)=N/Nc2ncc(Cl)cc2Cl)c1 | 19 µM (active)
COc1cccc(C2=CC(=O)C[C@H](c3ccc(F)cc3)C2)c1OC | inactive
CC(C)CNC(=O)C(=O)Nc1ccc(N(C)C)cc1 | 10.7 µM (active)
O=C(CSc1ncc(S(=O)(=O)c2ccc(Br)cc2)c(=O)[nH]1)Nc1ccc2c(c1)OCCO2 | 9.53 µM (active)
Cc1ccccc1NC(=O)Cc1nc(COC(=O)c2cccnc2Cl)cs1 | inactive
CCN(CC)S(=O)(=O)c1ccc(-c2cn3ccc(C)cc3n2)cc1 | 2.39 µM (active)
